Source: PubChem BioAssay AID1159580 (chemical genetic matrix, 2015)
Screen size: about 5,500 compounds; about 2,000 (36%) were called active. About 18% were inconclusive and are not listed. Rule as the data show it: active = normalized growth mostly below about 0.91 (no sharp cut-off); inconclusive = no clear call, values can overlap the other calls; inactive = mostly above about 0.92. The list shows a part of the results.

Experiment: chemical genetic growth profiling, strain panel (AID 1159580);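 also: tested at 20 µM; growth read once vehicle control cultures reached saturation at 30 °C; 1 = growth at the plate median or of vehicle wells; lower values mean less growth of the strain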
Settings: growth OD

Measured: normalized growth

Cc1ccc(S(=O)(=O)NC(=O)NN2CC3CCCC3C2)cc1 (stereo not drawn)
inactive: S. cerevisiae deletion strains, locus YJR043C, strain POL32, stronger effect = lower value 0.991 | S. cerevisiae deletion strains, locus YJR066W, strain TOR1, stronger effect = lower value 0.904 | S. cerevisiae deletion strains, locus YKL009W, strain mrt4, stronger effect = lower value 1.02 | S. cerevisiae deletion strains, locus YKL068W, stronger effect = lower value 1.01 | S. cerevisiae deletion strains, locus YKL085W, strain MDH1 (second series), stronger effect = lower value 1.04 | S. cerevisiae deletion strains, locus YKL085W, strain MDH1, stronger effect = lower value 1.04 | S. cerevisiae deletion strains, locus YKL160W, strain elf1, stronger effect = lower value 0.98 | S. cerevisiae deletion strains, locus YKL190W, strain CNB1, stronger effect = lower value 1.01 | S. cerevisiae deletion strains, locus YKR001C, strain vps1, stronger effect = lower value 1.01 | S. cerevisiae deletion strains, locus YKR026C, strain gcn3, stronger effect = lower value 0.978 | S. cerevisiae deletion strains, locus YKR091W, strain srl3, stronger effect = lower value 0.974 | S. cerevisiae deletion strains, locus YLL001W, strain dnm1, stronger effect = lower value 0.953 | S. cerevisiae deletion strains, locus YLL026W, stronger effect = lower value 0.974 | S. cerevisiae deletion strains, locus YLL041C, strain sdh2, stronger effect = lower value 0.982 | S. cerevisiae deletion strains, locus YLR027C, strain aat2, stronger effect = lower value 0.976 | S. cerevisiae deletion strains, locus YLR039C, strain RIC1, stronger effect = lower value 0.943 | S. cerevisiae deletion strains, locus YLR058C, strain SHM2, stronger effect = lower value 1.01 | S. cerevisiae deletion strains, locus YLR102C, strain apc9, stronger effect = lower value 1.01 | S. cerevisiae deletion strains, locus YLR113W, strain HOG1, stronger effect = lower value 0.974 | S. cerevisiae deletion strains, locus YLR221C, strain rsa3, stronger effect = lower value 0.976 | S. cerevisiae deletion strains, locus YLR258W, strain gsy2, stronger effect = lower value 0.99 | S. cerevisiae deletion strains, locus YLR262C, strain YPT6 (second series), stronger effect = lower value 0.927 | S. cerevisiae deletion strains, locus YLR262C, strain YPT6, stronger effect = lower value 0.967 | S. cerevisiae deletion strains, locus YLR268W, strain sec22, stronger effect = lower value 0.999 | S. cerevisiae deletion strains, locus YLR320W, strain mms22, stronger effect = lower value 0.983 | S. cerevisiae deletion strains, locus YLR330W, strain CHS5, stronger effect = lower value 1 | S. cerevisiae deletion strains, locus YLR342W, strain FKS1 (second series), stronger effect = lower value 0.992 | S. cerevisiae deletion strains, locus YLR342W, strain FKS1, stronger effect = lower value 0.996 | S. cerevisiae deletion strains, locus YLR357W, strain rsc2, stronger effect = lower value 0.989 | S. cerevisiae deletion strains, locus YLR370C, strain arc18, stronger effect = lower value 0.953 | S. cerevisiae deletion strains, locus YLR371W, strain rom2, stronger effect = lower value 1.01 | S. cerevisiae deletion strains, locus YLR384C, strain iki3, stronger effect = lower value 0.993 | S. cerevisiae deletion strains, locus YLR418C, strain cdc73, stronger effect = lower value 1.02 | S. cerevisiae deletion strains, locus YML016C, strain PPZ1, stronger effect = lower value 0.996 | S. cerevisiae deletion strains, locus YML032C, strain rad52, stronger effect = lower value 1.01 | S. cerevisiae deletion strains, locus YML120C, strain ndi1, stronger effect = lower value 1.01 | S. cerevisiae deletion strains, locus YML124C, strain tub3, stronger effect = lower value 1.01 | S. cerevisiae deletion strains, locus YMR058W, strain fet3, stronger effect = lower value 0.958 | S. cerevisiae deletion strains, locus YMR078C, strain ctf18, stronger effect = lower value 1.02 | S. cerevisiae deletion strains, locus YMR125W, strain sto1, stronger effect = lower value 0.966 | S. cerevisiae deletion strains, locus YMR129W, stronger effect = lower value 0.97 | S. cerevisiae deletion strains, locus YMR205C, strain PFK2, stronger effect = lower value 0.991 | S. cerevisiae deletion strains, locus YMR223W, strain ubp8, stronger effect = lower value 1.03 | S. cerevisiae deletion strains, locus YMR231W, strain pep5, stronger effect = lower value 0.989 | S. cerevisiae deletion strains, locus YMR263W, strain SAP30, stronger effect = lower value 1.02 | S. cerevisiae deletion strains, locus YMR307W, strain GAS1, stronger effect = lower value 1.04 | S. cerevisiae deletion strains, locus YNL067W, strain RPL9B, stronger effect = lower value 1.03 | S. cerevisiae deletion strains, locus YNL071W, strain lat1, stronger effect = lower value 0.974 | S. cerevisiae deletion strains, locus YNL153C, strain GIM3, stronger effect = lower value 1 | S. cerevisiae deletion strains, locus YNL183C, strain NPR1, stronger effect = lower value 0.92 | S. cerevisiae deletion strains, locus YNL209W, strain ssb2, stronger effect = lower value 0.977 | S. cerevisiae deletion strains, locus YNL233W, strain BNI4, stronger effect = lower value 1.01 | S. cerevisiae deletion strains, locus YNL248C, strain rpa49, stronger effect = lower value 0.982 | S. cerevisiae deletion strains, locus YNL250W, strain rad50, stronger effect = lower value 1.03 | S. cerevisiae deletion strains, locus YNL271C, strain bni1, stronger effect = lower value 1.01 | S. cerevisiae deletion strains, locus YNL298W, strain CLA4, stronger effect = lower value 1.04 | S. cerevisiae deletion strains, locus YNL307C, strain MCK1, stronger effect = lower value 1.02 | S. cerevisiae deletion strains, locus YNL322C, strain KRE1 (second series), stronger effect = lower value 0.978 | S. cerevisiae deletion strains, locus YNR049C, strain mso1, stronger effect = lower value 0.961 | S. cerevisiae deletion strains, locus YNR052C, strain pop2, stronger effect = lower value 1.01 | S. cerevisiae deletion strains, locus YOL012C, strain htz1 0.86 | S. cerevisiae deletion strains, locus YOL147C, strain pex11, stronger effect = lower value 1.02 | S. cerevisiae deletion strains, locus YOR001W, strain rrp6, stronger effect = lower value 0.99 | S. cerevisiae deletion strains, locus YOR061W, strain CKA2, stronger effect = lower value 0.996 | S. cerevisiae deletion strains, locus YOR069W, strain VPS5, stronger effect = lower value 1.01 | S. cerevisiae deletion strains, locus YOR070C, strain gyp1, stronger effect = lower value 0.985 | S. cerevisiae deletion strains, locus YOR080W, strain dia2, stronger effect = lower value 0.97 | S. cerevisiae deletion strains, locus YOR083W, strain WHI5, stronger effect = lower value 0.982 | S. cerevisiae deletion strains, locus YOR106W, strain vam3, stronger effect = lower value 0.968 | S. cerevisiae deletion strains, locus YOR136W, strain idh2, stronger effect = lower value 1.01 | S. cerevisiae deletion strains, locus YOR144C, strain elg1, stronger effect = lower value 1.01 | S. cerevisiae deletion strains, locus YOR184W, strain ser1, stronger effect = lower value 1 | S. cerevisiae deletion strains, locus YOR231W, strain MKK1, stronger effect = lower value 0.971 | S. cerevisiae deletion strains, locus YOR265W, strain rbl2, stronger effect = lower value 0.967 | S. cerevisiae deletion strains, locus YOR270C, strain vph1, stronger effect = lower value 1.03 | S. cerevisiae deletion strains, locus YOR290C, strain snf2, stronger effect = lower value 0.939 | S. cerevisiae deletion strains, locus YOR316C, strain cot1, stronger effect = lower value 1.01 | S. cerevisiae deletion strains, locus YPL051W, strain arl3, stronger effect = lower value 0.959 | S. cerevisiae deletion strains, locus YPL078C, strain atp4, stronger effect = lower value 0.978 | S. cerevisiae deletion strains, locus YPL106C, strain sse1, stronger effect = lower value 1 | S. cerevisiae deletion strains, locus YPL240C, strain hsp82, stronger effect = lower value 0.985 | S. cerevisiae deletion strains, locus YPL256C, strain CLN2, stronger effect = lower value 0.965 | S. cerevisiae deletion strains, locus YPR119W, strain clb2, stronger effect = lower value 1.01 | S. cerevisiae deletion strains, locus YPR141C, strain kar3, stronger effect = lower value 1.03 | S. cerevisiae deletion strains, locus YPR163C, strain tif3, stronger effect = lower value 1.02 | S. cerevisiae deletion strains, locus YPR167C, strain met16, stronger effect = lower value 1.02 | S. cerevisiae deletion strains, strain wtn01, stronger effect = lower value 1 | S. cerevisiae strains, strain wild type, stronger effect = lower value 0.997
